Calls of active or inactive are those of the source. The calls were made as follows: active = hit-call score of the fitted dose curve at least 0.9, where 1 is the maximum; inactive = score below 0.9.
Experiments:
[1] = APR_HepG2_P-H2AX_72hr: Apredica 72-hour HepG2 Assay for H2AX Phosphorylation (AID 2282916); details: imaging, actives raise or lower the signal;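 also: phospho-histone H2A.x immunostain intensity per cell marking DNA damage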
Method in brief: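 HepG2 cells treated 72 h at 0.39–200 uM, 0.5% DMSO final, duplicates. Formaldehyde-fixed, Triton-permeabilised, immunostained for phospho-H2A.x with Hoechst; fluorescence imaged at 20x, bidirectional fit versus DMSO.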

[2] = APR_HepG2_MitoMembPot_72hr: Apredica 72-hour HepG2 Assay for Mitochondrial Membrane Potential (AID 2282917); details: imaging, actives raise or lower the signal
Method in brief: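 HepG2 cells exposed 72 h to compounds at 0.39–200 uM (0.5% v/v DMSO, duplicates); MitoTracker Red CMXRos 250 nM loaded 30 min before 3.7% formaldehyde fixation, imaged by HCS fluorescence. Bidirectional fit versus DMSO.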

[3] = APR_HepG2_MitoticArrest_72hr: Apredica 72-hour HepG2 Assay for Mitotic Arrest (AID 2282918); details: high-content imaging, actives raise or lower the signal
Method in brief: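 HepG2 cells were exposed for 72 hr to compound at 0.39–200 uM (10 concentrations, duplicate) in 0.5% v/v DMSO, fixed in 3.7% formaldehyde, immunostained for phospho-histone H3 with Hoechst 33342 and imaged by high-content fluorescence; bidirectional fits versus DMSO.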

[4] = APR_HepG2_MicrotubuleCSK_72hr: Apredica 72-hour HepG2 Assay for Microtubule CSK Stabilty (AID 2282919); details: HepG2 microtubule cytoskeleton, high-content imaging, actives raise or lower the signal
Method in brief: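 HepG2 human liver cells were dosed for 72 h at ten concentrations from 0.39 to 200 uM in duplicate (0.5% v/v DMSO final). Fixed, permeabilized cells were immunostained for alpha-tubulin (Cy5) with a Hoechst counterstain and imaged at 20x.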

[5] = APR_HepG2_P-H2AX_24hr: Apredica 24-hour HepG2 Assay for H2AX Phosphorylation (AID 2282920); details: high-content imaging, actives raise or lower the signal
Method in brief: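 HepG2 human liver cells were exposed for 24 hr to compounds at 0.39–200 uM in duplicate, with 0.5% v/v DMSO final. Fixed cells were immunostained for phospho-histone H2A.x plus Hoechst 33342, imaged by HCS fluorescence, and fitted bidirectionally against DMSO.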

[6] = APR_HepG2_StressKinase_72hr: Apredica 72-hour HepG2 Assay for Stress Kinase (AID 2282921); details: HepG2 stress kinase (phospho-c-Jun) imaging, actives raise or lower the signal
Method in brief: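 HepG2 cells treated 72 hr with 0.39–200 uM compound, 0.5% v/v DMSO, duplicate wells. After formaldehyde fixation and Triton permeabilization, stained with anti-phospho-c-Jun (1:500) and Cy3 secondary, imaged at 20x. Fitted in both directions against DMSO.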

[7] = APR_HepG2_StressKinase_24hr: Apredica 24-hour HepG2 Assay for Stress Kinase (AID 2282922); details: HepG2 stress kinase (phospho-c-Jun) imaging, actives raise or lower the signal
Method in brief: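 HepG2 cells exposed 24 hr to compound at 0.39–200 uM (10 concentrations, duplicate), 0.5% v/v DMSO final. Fixed in 3.7% formaldehyde, permeabilized with Triton X-100, immunolabeled for phospho-c-Jun with Hoechst 33342; HCS fluorescence imaging, bidirectional fit versus DMSO.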

[8] = APR_HepG2_p53Act_72hr: Apredica 72-hour HepG2 Assay for p53 Activation (AID 2282923); details: high-content imaging, actives raise or lower the signal;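 also: average cellular p53 protein immunofluorescence intensity in HepG2 cells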
Method in brief: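 HepG2 cells exposed 72 h to 0.39–200 uM in 0.5% DMSO, duplicates. Fixed, permeabilized cells immunostained for p53 (Cy5) with Hoechst; imaged at 20x, fluorescence analyzed bidirectionally against DMSO.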

[9] = APR_HepG2_MitoMass_72hr: Apredica 72-hour HepG2 Assay for Mitochondrial Mass (AID 2282924); details: high-content imaging, actives raise or lower the signal;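 also: MitoTracker Red CMXRos stain intensity per cell imaged as mitochondrial mass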
Method in brief: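 HepG2 cells were exposed for 72 hr to compounds at 0.39–200 uM (ten concentrations, duplicate, 0.5% v/v DMSO final). Live cells were stained with 250 nM MitoTracker Red CMXRos for 30 min, then fixed in 3.7% formaldehyde and imaged by HCS fluorescence.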

[10] = APR_HepG2_NuclearSize_72hr: Apredica 72-hour HepG2 Assay for Nuclear Size (AID 2282925); details: high-content imaging, actives raise or lower the signal
Method in brief: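 HepG2 cells were exposed to compounds at ten concentrations from 0.39 to 200 uM (duplicate, 0.5% DMSO final) for 72 hr. After fixation in 3.7% formaldehyde, nuclei were stained with Hoechst 33342 (2 ug/mL) and imaged at 20x.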

[11] = ATG_CRE_CIS: Attagene CIS-FACTORIAL HepG2 Assay for human cAMP Responsive Element (CRE) binding protein 3 (AID 2282926); details: HepG2 CRE cis-reporter, Attagene multiplexed mRNA; actives raise or lower the signal
Method in brief: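 HepG2 cells transiently transfected with a multiplexed reporter library (CRE-driven unit among them) were dosed for 24 h. Reporter mRNA was quantified by RT-PCR, fluorescent labelling, HpaI digestion and capillary electrophoresis, with bidirectional fitting against DMSO baseline.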

[12] = target: CCAAT/enhancer-binding protein beta (Homo sapiens) (UniProt P17676); test: ATG_C_EBP_CIS: Attagene CIS-FACTORIAL HepG2 Assay for human CCAAT/Enhancer Binding Protein (C/EBP) beta (AID 2282927); details: HepG2 Attagene cis-factorial transcription factor reporter; actives raise or lower the signal
Method in brief: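 Following a 24 h incubation with test chemical, transfected HepG2 cells yielded RNA whose reporter transcripts were quantified by RT-PCR and fluorescent capillary electrophoresis, with DMSO serving as baseline for bidirectional fitting.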

[13] = ATG_DR4_LXR_CIS: Attagene CIS-FACTORIAL HepG2 Assay for human Liver X Receptor (LXR), DR4 submotif (AID 2282929); details: HepG2 Attagene DR4 cis-reporter, mRNA transcription; actives raise or lower the signal
Method in brief: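 Readout: reporter transcript fluorescence after RT-PCR and capillary electrophoresis, fitted bidirectionally against DMSO controls. Human HepG2 liver cells carried transiently transfected multiplexed reporter constructs; endogenous transcription factor activity measured 24 h post-dosing.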

[14] = ATG_AP_1_CIS: Attagene CIS-FACTORIAL HepG2 Assay for human Activator Protein 1 (AP-1) (AID 2282931); details: HepG2 Attagene cis-factorial AP-1 reporter mRNA; actives raise or lower the signal
Method in brief: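 Reporter transcripts were measured 24 h after dosing by RT-PCR and capillary electrophoresis of fluorescent fragments. Cells: HepG2 carrying transfected cis-regulated reporter constructs reading endogenous factor activity. Gain or loss fitted against DMSO.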

[15] = ATG_AP_2_CIS: Attagene CIS-FACTORIAL HepG2 Assay for human Activator Protein 2 (AP-2) (AID 2282932); details: HepG2 AP-2 cis-reporter, Attagene transcription factor profiling; actives raise or lower the signal
Method in brief: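 Bidirectional curve fitting against DMSO was applied to reporter mRNA signals from HepG2 cells 24 h after dosing. Cis-promoter reporter units, transiently transfected, were read by RT-PCR plus capillary electrophoresis.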

[16] = ATG_BRE_CIS: Attagene CIS-FACTORIAL HepG2 Assay for human Bone Morphogenetic Protein (BMP) Response Element (BRE) (AID 2282933); details: HepG2 BMP response element reporter, Attagene transcription factor profiling; actives raise or lower the signal
Method in brief: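 After a 24 h chemical treatment, transiently transfected HepG2 cells were lysed for RNA; reporter transcripts were quantified by fluorescent RT-PCR and capillary electrophoresis, normalised to DMSO.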

[17] = target: Aryl hydrocarbon receptor (Homo sapiens) (UniProt P35869); test: ATG_Ahr_CIS: Attagene CIS-FACTORIAL HepG2 Assay for human Aryl Hydrocarbon Receptor (Ahr) (AID 2282930); details: HepG2 AhR cis-factorial reporter transcription; actives raise or lower the signal
Method in brief: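 Values derive from bidirectional fitting against DMSO negative control. Underlying signal: cis-element reporter mRNA in transiently transfected HepG2, harvested 24 h post-dose and measured by RT-PCR plus capillary electrophoresis.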

[18] = target: Retinoic acid receptor alpha (Homo sapiens) (UniProt P10276); test: ATG_DR5_RAR_CIS: Attagene CIS-FACTORIAL HepG2 Assay for human Retinoic Acid Receptor Alpha (RARE), DR5 submotif (AID 2282934); details: HepG2 Attagene cis-factorial RARE DR5 reporter, mRNA; actives raise or lower the signal;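 as to AC50: reporter responds to endogenous RAR alpha beta and gamma in HepG2 not RARA alone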
Method in brief: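 Endpoint fitted in both directions relative to DMSO as negative control. It reflects DR5 cis-element reporter mRNA induction in transiently transfected HepG2 cells, measured 24 h after dosing through RT-PCR and fluorescent capillary electrophoresis.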

[19] = target: Transcription factor E2F1 (Homo sapiens) (UniProt Q01094); test: ATG_E2F_CIS: Attagene CIS-FACTORIAL HepG2 Assay for human E2F Transcription Factor 1 (AID 2282935); details: HepG2 Attagene cis-reporter, E2F reporter RNA transcripts; actives raise or lower the signal
Method in brief: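 Multiplexed cis-reporter assay: HepG2, transient transfection, 24 h dosing, mRNA quantitation by labeled RT-PCR and CE.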

[20] = ATG_CMV_CIS: Attagene CIS-FACTORIAL HepG2 Assay for human CMV (Internal Marker) (AID 2282928); details: HepG2 CMV promoter reporter, transcription factor profiling; actives raise or lower the signal;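 also: endpoint acts as a background internal control marker rather than a target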
Method in brief: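 Endogenous transcription factor activity read in HepG2 via transfected cis-promoter reporter units. After 24 h dosing, reporter mRNA measured by RT-PCR/capillary electrophoresis; gain or loss of signal fit relative to DMSO.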

Measured: AC50

Transcription factor E2F1 (Homo sapiens), sequence (Q01094 whole entry, looked up): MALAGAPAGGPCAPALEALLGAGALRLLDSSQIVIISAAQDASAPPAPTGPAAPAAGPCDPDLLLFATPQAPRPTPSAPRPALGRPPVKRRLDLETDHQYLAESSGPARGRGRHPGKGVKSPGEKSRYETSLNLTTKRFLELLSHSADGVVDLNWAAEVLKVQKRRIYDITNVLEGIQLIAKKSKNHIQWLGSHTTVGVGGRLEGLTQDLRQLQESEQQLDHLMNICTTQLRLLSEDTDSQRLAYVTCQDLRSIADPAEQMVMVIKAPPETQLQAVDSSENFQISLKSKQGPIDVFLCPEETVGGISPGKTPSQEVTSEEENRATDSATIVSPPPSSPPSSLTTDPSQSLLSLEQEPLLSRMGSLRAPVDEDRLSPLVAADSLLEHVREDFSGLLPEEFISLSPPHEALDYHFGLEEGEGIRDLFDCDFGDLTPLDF
Aryl hydrocarbon receptor (Homo sapiens), sequence (P35869 whole entry, looked up): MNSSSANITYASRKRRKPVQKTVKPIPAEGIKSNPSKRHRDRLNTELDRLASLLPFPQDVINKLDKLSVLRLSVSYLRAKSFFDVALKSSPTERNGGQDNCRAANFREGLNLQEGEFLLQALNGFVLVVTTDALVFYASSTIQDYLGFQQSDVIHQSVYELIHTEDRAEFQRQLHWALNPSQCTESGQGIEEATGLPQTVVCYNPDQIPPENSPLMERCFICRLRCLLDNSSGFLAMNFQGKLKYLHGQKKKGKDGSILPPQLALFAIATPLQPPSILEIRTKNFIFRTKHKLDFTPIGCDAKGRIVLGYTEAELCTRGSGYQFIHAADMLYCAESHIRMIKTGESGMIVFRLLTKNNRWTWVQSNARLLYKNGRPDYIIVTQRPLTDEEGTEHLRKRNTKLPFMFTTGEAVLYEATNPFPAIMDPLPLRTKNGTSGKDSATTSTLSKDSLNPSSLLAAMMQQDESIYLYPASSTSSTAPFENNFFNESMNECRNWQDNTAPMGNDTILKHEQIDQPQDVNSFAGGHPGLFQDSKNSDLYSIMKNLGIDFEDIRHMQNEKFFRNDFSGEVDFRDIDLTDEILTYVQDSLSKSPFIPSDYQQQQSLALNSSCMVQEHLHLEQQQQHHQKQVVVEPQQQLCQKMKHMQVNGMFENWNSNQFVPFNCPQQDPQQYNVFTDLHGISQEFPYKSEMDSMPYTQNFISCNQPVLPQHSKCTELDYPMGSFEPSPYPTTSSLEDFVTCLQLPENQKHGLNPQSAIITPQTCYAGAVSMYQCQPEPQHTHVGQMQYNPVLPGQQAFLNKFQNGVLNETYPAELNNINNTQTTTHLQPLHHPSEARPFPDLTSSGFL
CCAAT/enhancer-binding protein beta (Homo sapiens), sequence (P17676 whole entry, looked up): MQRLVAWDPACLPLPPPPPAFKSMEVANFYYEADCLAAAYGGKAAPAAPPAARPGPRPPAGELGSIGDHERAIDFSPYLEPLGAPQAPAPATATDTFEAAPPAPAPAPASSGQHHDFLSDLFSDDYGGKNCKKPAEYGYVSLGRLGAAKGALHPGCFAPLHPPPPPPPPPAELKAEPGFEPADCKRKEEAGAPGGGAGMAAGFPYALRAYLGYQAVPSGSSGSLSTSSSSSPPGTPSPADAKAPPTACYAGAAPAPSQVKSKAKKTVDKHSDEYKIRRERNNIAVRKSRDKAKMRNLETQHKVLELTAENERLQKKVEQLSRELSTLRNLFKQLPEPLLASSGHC
Retinoic acid receptor alpha (Homo sapiens), sequence (P10276 whole entry, looked up): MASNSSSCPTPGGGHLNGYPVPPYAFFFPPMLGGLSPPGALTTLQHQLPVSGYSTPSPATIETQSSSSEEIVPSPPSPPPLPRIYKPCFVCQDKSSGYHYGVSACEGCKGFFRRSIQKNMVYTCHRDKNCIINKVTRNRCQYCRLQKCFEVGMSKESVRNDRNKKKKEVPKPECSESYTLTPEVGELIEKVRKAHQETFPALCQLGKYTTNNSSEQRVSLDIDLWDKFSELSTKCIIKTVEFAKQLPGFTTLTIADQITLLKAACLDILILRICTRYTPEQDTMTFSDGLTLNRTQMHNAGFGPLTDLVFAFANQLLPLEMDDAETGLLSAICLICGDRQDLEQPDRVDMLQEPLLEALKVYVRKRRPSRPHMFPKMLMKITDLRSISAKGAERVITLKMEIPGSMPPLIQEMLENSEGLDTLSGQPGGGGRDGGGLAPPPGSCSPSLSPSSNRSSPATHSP

[Cl-].[Cl-].[Hg+2]
inactive: [1] | [2] | [6] | [8] | [9] | [10] | [11] | [12] | [14] | [15] | [16]
active: [3] 17.6 µM | [4] 13.2 µM | [5] 21.5 µM | [7] 19.8 µM | [13] 33.4 µM

CC(C)(OOC(C)(C)c1ccccc1)c1ccccc1
active: [3] 41.9 µM | [11] 57.4 µM | [12] 59.3 µM | [13] 63.9 µM | [14] 57.5 µM | [16] 48.5 µM
inactive: [1] | [2] | [4] | [5] | [6] | [7] | [8] | [9] | [10] | [17] | [15] | [18] | [19]

Cn1cc(-c2ccccc2)c(=O)c(-c2cccc(C(F)(F)F)c2)c1
active: [11] 79.1 µM | [12] 66.9 µM | [13] 73.7 µM | [17] 69.1 µM | [18] 15.3 µM
inactive: [1] | [2] | [3] | [4] | [5] | [6] | [7] | [8] | [9] | [10] | [20] | [14] | [15] | [16]

C1=Cc2cccc3cccc1c23
inactive: [1] | [2] | [3] | [4] | [5] | [6] | [7] | [8] | [9] | [11] | [12] | [20] | [13] | [14] | [15] | [16] | [18] | [19]

Oc1ccc2ccc3cccc4ccc1c2c34
inactive: [6] | [8] | [11] | [12] | [20] | [15] | [16] | [18]
active: [1] 50.3 µM | [2] 75.4 µM | [3] 63.9 µM | [4] 85.4 µM | [5] 62.9 µM | [7] 80.8 µM | [9] 46.4 µM | [13] 11.1 µM

CCCCOC(=O)c1ccccc1C(=O)OCc1ccccc1
inactive: [1] | [2] | [3] | [4] | [5] | [6] | [7] | [9] | [10] | [11] | [12] | [20] | [13] | [17] | [14] | [15] | [16] | [18]
active: [8] 98.9 µM

CC(C)(C)C(O)(CCc1ccc(Cl)cc1)Cn1cncn1 (stereo unspecified)
active: [1] 111 µM | [3] 99.6 µM | [4] 107 µM | [5] 113 µM | [6] 113 µM | [7] 108 µM | [8] 121 µM | [9] 105 µM | [20] 122 µM | [13] 152 µM | [17] 52.3 µM | [16] 147 µM
inactive: [2] | [10] | [11] | [12] | [15] | [18] | [19]

From PubChem BioAssay (EPA / NIEHS)
